Experimental data: PubChem BioAssay
Active and inactive are the calls of the source.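 Rule for the calls, unless noted: active = inhibition above 20% together with a positive visual image hit; inconclusive = visual image hit but inhibition not above 20%; inactive = no visual image hit.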

Experiments:
[1] = inhibitors of TNFa-induced NFkB p65 translocation, primary screen, imaging, HUVEC, MLSMR starter and 10KST1 sets (AID 438); conditions: HUVEC TNFa-induced p65 nuclear translocation; cell count: measured here: nuclei count (cytotoxicity indicator), at 2.08 µM; inhibition: at 2 µM, stronger effect = higher value, 0% TNFa-plus-vehicle, 100% no-TNFa wells;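 note: compound added about 3h40 before a 20 min TNFalpha stimulation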;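 for inhibition: signal is the nuclear over cytoplasmic p65 intensity ratio per well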
[2] = reduction of polyQ htt aggregates in cells – imaging, exon1htt(103Q)mCFP cells, high-content imaging, primary screen (AID 483;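 active = visual image review flags a hit and inhibition of aggregation exceeds 20%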;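 note: compound exposure lasted 3 days before fixation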;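 for nuclei count: percent of the per-plate median nuclei count of sample wells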); conditions: exon1htt(103Q)mCFP cell line, aggregate imaging, at 2 µM; inhibition of aggregation: stronger effect = higher value; nuclei count: measured here: cell count, toxicity
[3] = endothelial E-selectin expression blockers – imaging, HUVEC, immunofluorescence, MLSMR starter and 10KST1 sets, primary screen (AID 487;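 active = visually confirmed hit in the image check and inhibition above 20%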;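 for inhibition: signal is fraction of cell area covered by stained E-selectin grains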;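 for nuclei count: 100% = median nuclei count of all wells on the same plate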); conditions: HUVEC TNFalpha-induced E-selectin immunofluorescence imaging, at 2 µM; inhibition: stronger effect = higher value; nuclei count: measured here: cell number, toxicity
[4] = biological target: Voltage-gated potassium channel subunit beta-2 (Rattus norvegicus) (UniProt P62483); experiment: inhibitors of rat Kvbeta2 reductase activity – biochemical, NADPH fluorescence, primary screen (AID 622;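 active = fluorescence slope higher than the sample average by over 3 SD, cut at about -0.22 in these data, passing the limit was not always enough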;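 note: slope of raw intensity against log time taken from 70 to 1610 s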); conditions: recombinant KvBeta, 4-cyanobenzaldehyde reduction, at 10 µM, stronger effect = higher value
[5] = biological target: Voltage-gated potassium channel subunit beta-2 (Rattus norvegicus) (UniProt P62483); experiment: enhancers of rat Kvbeta2 NADPH turnover – biochemical, NADPH fluorescence, primary screen (AID 623;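 active = NADPH fluorescence slope more negative than the mean of all samples by about 3 SD, 99.7% confidence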;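 note: fluorescence intensity change per second fitted from 20 to 320 s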); conditions: Recombinant KvBeta, NADPH fluorescence decrease slope, 10 min; at 10 µM; stronger effect = lower value
[6] = biological target: Alpha-2C adrenergic receptor (Homo sapiens) (UniProt P18825); experiment: compounds altering alpha2C-coupled GIRK flux – cell-based, HEK293 alpha2C/GIRK1/2, thallium flux, primary screen (AID 624;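 active = fluorescence slope after compound addition differing from the mean of all screened samples at 99.7% confidence, in either direction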;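 note: slope of fluorescence ratio to pre-addition baseline per second over 15 to 24 s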); conditions: thallium flux BTC fluorescence, at 10 µM, actives lie on both sides
[7] = blockers of RIG-like receptor reporter activation – cell-based, Sendai virus stimulus, luciferase, 10K MLSCN set, TLR/RLR signaling modifier project, primary screen (AID 602276;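 active = inhibition at or above 50% at 10 µM; inactive = inhibition below 50%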;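 note: firefly luciferase from ISG56 promoter only with Renilla not read in this screen; 0% = Sendai virus plus DMSO and 100% = medium plus DMSO without virus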); conditions: HEK293 RL24 IRF3 luciferase reporter, at 10 µM, stronger effect = higher value
[8] = TLR3 IRF3 reporter activation blockers – cell-based, poly I:C stimulus, luciferase, 10K MLSCN set, primary screen (AID 602277;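 active = inhibition of the reporter signal at or above 50%; inactive = inhibition below 50%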); conditions: HEK293-TLR3 RL24 IRF3 luciferase reporter, at 10 µM, stronger effect = higher value

Voltage-gated potassium channel subunit beta-2 (Rattus norvegicus), sequence (P62483 whole entry, looked up): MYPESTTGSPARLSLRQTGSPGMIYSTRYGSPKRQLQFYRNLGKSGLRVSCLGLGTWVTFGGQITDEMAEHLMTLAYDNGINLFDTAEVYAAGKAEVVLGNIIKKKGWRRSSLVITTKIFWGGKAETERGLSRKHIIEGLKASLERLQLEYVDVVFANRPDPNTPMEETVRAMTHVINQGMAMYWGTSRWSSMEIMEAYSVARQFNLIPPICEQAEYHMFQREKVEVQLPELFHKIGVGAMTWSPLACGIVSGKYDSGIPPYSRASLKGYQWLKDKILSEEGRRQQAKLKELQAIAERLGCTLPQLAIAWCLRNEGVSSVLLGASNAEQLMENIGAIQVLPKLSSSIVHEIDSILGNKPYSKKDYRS
Alpha-2C adrenergic receptor (Homo sapiens), sequence (P18825 whole entry, looked up): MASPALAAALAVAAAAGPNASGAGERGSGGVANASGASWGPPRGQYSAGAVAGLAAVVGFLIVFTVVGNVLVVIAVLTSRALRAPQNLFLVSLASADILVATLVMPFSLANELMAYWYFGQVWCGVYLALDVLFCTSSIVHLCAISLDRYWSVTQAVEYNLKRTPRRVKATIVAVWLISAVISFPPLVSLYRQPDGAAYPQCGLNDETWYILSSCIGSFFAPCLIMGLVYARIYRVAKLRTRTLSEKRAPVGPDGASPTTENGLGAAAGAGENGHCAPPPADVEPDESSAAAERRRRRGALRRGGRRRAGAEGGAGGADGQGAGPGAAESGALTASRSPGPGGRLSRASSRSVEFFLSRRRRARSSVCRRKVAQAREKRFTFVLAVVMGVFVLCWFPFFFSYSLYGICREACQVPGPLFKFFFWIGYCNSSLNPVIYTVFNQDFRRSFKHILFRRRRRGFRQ

| SMILES | cell count [1] | inhibition [1] | inhibition of aggregation [2] | nuclei count [2] [%] | inhibition [3] | nuclei count [3] [%] | fluorescence slope [4] | NADPH fluorescence slope [5] | slope [6] | inhibition [7] | inhibition [8] |
| --- | --- | --- | --- | --- | --- | --- | --- | --- | --- | --- | --- |
| COc1ccc(-c2ccc(Nc3ccc(S(=O)(=O)N4CCCC4)cc3)nn2)cc1OC | 702 | -6.1% (inactive) | -4.9% (inactive) | 103 | -94.1% (inactive) | 109 | -0.601 (inactive) | -4.3e-05 (inactive) | 0.004 (inactive) | -5.55% (inactive) | -13.6% (inactive) |
| Cn1c(Cl)nc2ccccc21 | 467 | 3.8% (inactive) | 12.8% (inactive) | 93.2 | 45.8% (inactive) | 93.3 | -0.514 (inactive) | -5.9e-05 (inactive) | 0.00423 (inactive) | 19.3% (inactive) | 51% (active) |
| CCOC(=O)N1CCN(Cc2nc3c(c(=O)n(C)c(=O)n3C)n2Cc2ccccc2)CC1 | 598 | 2.9% (inactive) | -8.1% (inactive) | 120 | 0.1% (inactive) | 115 | -0.538 (inactive) | -3.9e-05 (inactive) | 0.00607 (inactive) | 9% (inactive) | 14.8% (inactive) |
| CCOC(=O)c1ccccc1NC(=O)CSc1nccn1C | 436 | 9.7% (inactive) | -23.9% (inactive) | 108 | -32.6% (inactive) | 108 | -0.465 (inactive) | -0.000118 (inactive) | 0.00604 (inactive) | 8.57% (inactive) | 19.3% (inactive) |
| c1ccc(-c2noc(C3CCCCC3)n2)nc1 | 665 | -44.9% (inactive) | -13.4% (inactive) | 97.5 | -29.2% (inactive) | 110 | -0.52 (inactive) | -2.4e-05 (inactive) | 0.00485 (inactive) | -1.58% (inactive) | -68.3% (inactive) |
| CN(C)CCCN1C(=O)CSC1c1ccccc1 (stereo unspecified) | 607 | -8.9% (inactive) | 30.6% (inactive) | 93.9 | -57.4% (inactive) | 104 | -0.541 (inactive) | -3e-05 (inactive) | 0.00787 (inactive) | 4.6% (inactive) | 35.9% (inactive) |
| Cc1cn2c(-c3ccc(Cl)cc3)nnc2s1 | 752 | -1.6% (inactive) | 17.6% (inactive) | 98 | -81% (inactive) | 109 | -0.563 (inactive) | -4.1e-05 (inactive) | 0.00702 (inactive) | 6.2% (inactive) | 12.3% (inactive) |
| CCOC(=O)Cn1c(CN(C)Cc2ccccc2)nc2c1c(=O)n(C)c(=O)n2C | 241 | 6.8% (inactive) | 6.2% (inactive) | 92.6 | 26.4% (inactive) | 94.7 | -0.278 (inactive) | -3.7e-05 (inactive) | 0.00521 (inactive) | 13.2% (inactive) | 10.8% (inactive) |
| CCSc1nncn1/N=C/c1ccc(OC)c(OC)c1 | 403 | -9.6% (inactive) | 32.4% (inactive) | 89.8 | 39.9% (inactive) | 82.5 | -0.319 (inactive) | 2e-05 (inactive) | 0.00581 (inactive) | -8.45% (inactive) | -5.17% (inactive) |
| Cc1nc2sc(C(c3cccc(F)c3)N3CCOCC3)c(O)n2n1 (stereo unspecified) | 244 | -9% (inactive) | -29% (inactive) | 112 | -18.1% (inactive) | 119 | -0.502 (inactive) | -9.8e-05 (inactive) | 0.00576 (inactive) | -7.54% (inactive) | 99.3% (active) |
| COc1ccc(Cl)cc1N1CC(c2nc3ccccc3[nH]2)CC1=O (stereo unspecified) | 542 | 1.4% (inactive) | 2% (inactive) | 114 | 1.9% (inactive) | 107 | -0.607 (inactive) | 6.8e-06 (inactive) | 0.00704 (inactive) | 16.2% (inactive) | 16.9% (inactive) |
| Cc1ccc(S(=O)(=O)N2CCN(S(=O)(=O)N(C)C)CC2)cc1 | 362 | 4.3% (inactive) | -29.3% (inactive) | 101 | 8.9% (inactive) | 111 | -0.518 (inactive) | -1.8e-06 (inactive) | 0.00563 (inactive) | 12.1% (inactive) | 15.4% (inactive) |
| CC1Cc2nc(SCC(=O)Nc3ccc4c(c3)OCO4)n(-c3ccc(F)cc3)c(=O)c2S1 (stereo unspecified) | 680 | -23.4% (inactive) | -2.5% (inactive) | 102 | -32.8% (inactive) | 107 | -0.401 (inactive) | -6.4e-05 (inactive) | 0.00514 (inactive) | -0.186% (inactive) | 51.2% (active) |
| c1cn(CC2(Cn3ccnc3)COC2)cn1 | 793 | -6.2% (inactive) | -13.4% (inactive) | 104 | -2.3% (inactive) | 105 | -0.614 (inactive) | -1.1e-05 (inactive) | 0.00589 (inactive) | 14.1% (inactive) | 17.6% (inactive) |
| COc1ccc(C(=O)Oc2c(CN3CCOCC3)cc(Cl)c3cccnc23)cc1OC | 601 | -2.4% (inactive) | -3.9% (inactive) | 100 | -53.1% (inactive) | 111 | -0.533 (inactive) | -2.5e-05 (inactive) | 0.00812 (inactive) | -3.08% (inactive) | 30.9% (inactive) |
| O=C(O)c1cc(-c2ccccc2Cl)n[nH]1 | 240 | 8% (inactive) | -10.1% (inactive) | 109 | -51% (inactive) | 97.9 | -0.604 (inactive) | -2e-05 (inactive) | 0.00669 (inactive) | 11.2% (inactive) | 22.8% (inactive) |
| O=C(Nc1cccc2ccccc12)N1CCN(c2ccccc2)CC1 | 767 | -6.4% (inactive) | 26.6% (inactive) | 94.9 | -12.2% (inactive) | 100 | -0.525 (inactive) | -2.7e-05 (inactive) | 0.00612 (inactive) | 8.28% (inactive) | 15.2% (inactive) |
| O=C(Cn1cnc2c(nnn2Cc2ccccc2)c1=O)c1ccc(Cl)cc1 | 561 | 8.2% (inactive) | -6.2% (inactive) | 86.3 | -22% (inactive) | 108 | -0.591 (inactive) | -4.2e-06 (inactive) | 0.00679 (inactive) | 11.9% (inactive) | 21.3% (inactive) |
| CCCC(=O)Nc1cnc(NC(=O)c2cccc(F)c2)cc1C | 465 | 14.1% (inactive) | 6.6% (inactive) | 95.6 | 46% (inactive) | 103 | -0.563 (inactive) | 4e-05 (inactive) | 0.00559 (inactive) | -24.4% (inactive) | -162% (inactive) |
| Cc1coc2cc3oc(=O)c4c(c3cc12)CCC4 | 714 | 6.7% (inactive) | -13.1% (inactive) | 59.7 | -48.2% (inactive) | 135 | -0.566 (inactive) | -1.8e-05 (inactive) | 0.00717 (inactive) | -1.57% (inactive) | -5.8% (inactive) |
| CCCCCn1c(CN2CCN(C)CC2)nc2c1c(=O)n(C)c(=O)n2C | 521 | -1.4% (inactive) | -17.1% (inactive) | 95.8 | 0.3% (inactive) | 93.2 | -0.571 (inactive) | -3e-06 (inactive) | 0.00637 (inactive) | 1.18% (inactive) | 43.6% (inactive) |
| CCCc1cc(=O)oc2c(C)c3occ(C)c3cc12 | 486 | 2.1% (inactive) | -5.5% (inactive) | 99.6 | -11.9% (inactive) | 109 | -0.57 (inactive) | -4.7e-05 (inactive) | 0.00609 (inactive) | 2.73% (inactive) | 6.19% (inactive) |
| COc1ccccc1N1CCN(C(=O)c2c(-c3c(Cl)cccc3Cl)noc2C)CC1 | 652 | -11.7% (inactive) | 3.7% (inactive) | 90.6 | -24.6% (inactive) | 110 | -0.377 (inactive) | -2.9e-05 (inactive) | 0.00504 (inactive) | 18.3% (inactive) | 38.3% (inactive) |
| O=C(NCCCN1CCOCC1)c1ccc(CS(=O)(=O)c2c(Cl)cccc2Cl)o1 | 440 | 0.9% (inactive) | -10.5% (inactive) | 98.2 | -46.8% (inactive) | 103 | -0.458 (inactive) | 2.8e-05 (inactive) | 0.00463 (inactive) | -8.21% (inactive) | 6.97% (inactive) |
| O=C(CN1C(=O)COc2ccccc21)N(Cc1cccnc1)Cc1ccccc1F | 661 | -2.9% (inactive) | -5.5% (inactive) | 77.4 | -6.3% (inactive) | 106 | -0.324 (inactive) | -5.8e-05 (inactive) | 0.00465 (inactive) | 15.9% (inactive) | 32.6% (inactive) |
| COc1ccccc1N1CCN(CC(O)c2ccc3cc[nH]c3c2)CC1 (stereo unspecified) | 633 | -3.9% (inactive) | 3.6% (inactive) | 114 | -43.4% (inactive) | 105 | -0.54 (inactive) | -1.4e-05 (inactive) | 0.0062 (inactive) | -0.148% (inactive) | 27.7% (inactive) |
